# Measurements: PubChem BioAssay (NCI)
# About 83,000 compounds went through this panel and 20% of them were active in at least one assay; those are over-represented in the sample as a whole.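 Step 1: grow cells in 96-well plates. Step 2: add test compound at a single concentration. Step 3: incubate 48 h. Step 4: record percent growth.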 Unmarked numbers belong to inactive results. Active and inactive are the calls of the source. How the source made its calls: active means growth percent below 10; inactive means the rest.
# How the values were obtained:
# Experiment in all cases: NCI-60 one-dose screen, 48 h (100 = growth as untreated, 0 = no growth, -100 = all killed)
# Conditions in all cases: 10 µM unless noted
# SR leukemia = tested on: SR leukemia
# OVCAR-8 ovarian = tested on: OVCAR-8 ovarian
# OVCAR-5 ovarian = tested on: OVCAR-5 ovarian
# OVCAR-4 ovarian = tested on: OVCAR-4 ovarian
# SK-OV-3 ovarian = tested on: SK-OV-3 ovarian
# IGROV1 ovarian = tested on: IGROV1 ovarian
# HS 578T breast = tested on: HS 578T breast
# NCI/ADR-RES ovarian = tested on: NCI/ADR-RES ovarian
# OVCAR-3 ovarian = tested on: OVCAR-3 ovarian
SMILES,growth (SR leukemia),growth (OVCAR-8 ovarian),growth (OVCAR-5 ovarian),growth (OVCAR-4 ovarian),growth (SK-OV-3 ovarian),growth (IGROV1 ovarian),growth (HS 578T breast),growth (NCI/ADR-RES ovarian),growth (OVCAR-3 ovarian)
NC(N)=NS(=O)(=O)c1ccc(N=Nc2c(N)nn(-c3ccc([N+](=O)[O-])cc3[N+](=O)[O-])c2N)cc1,107%,100%,106%,104%,91.4%,103%,97.9%,99.3%,
Clc1ccc(CSc2nnc(-c3ccc(Cl)cc3)n2-c2ccccc2)cc1,91.7%,46.3%,104%,16%,48.3%,75.9%,43.7%,54.2%,101%
CC1=C(C)C(=O)C(Nc2ccc(C)cc2)=C(Br)C1=O,43.6%,92.7%,108%,75.6%,85.5%,94.5%,96.7%,95.7%,105%
CN(C)c1ccc(/C=N/Nc2nc(N/N=C/c3ccc(N(C)C)cc3)nc(N3CCCCC3)n2)cc1,-14.1% (active),56.6%,96.1%,106%,132%,93.8%,106%,58.3%,65.6%
CN1CCN(Cc2ccc(NC(=O)c3cncc(C#Cc4cnc5ccc(OC6CCOCC6)nn45)c3)cc2C(F)(F)F)CC1,-16.2% (active),-58.8% (active),-55.4% (active),-53.7% (active),,-43.3% (active),-38.1% (active),-37.7% (active),
CCN(CC)c1ccc(/C=N/NC(=O)c2ccc(S(N)(=O)=O)cc2)cc1,14.1%,14.6%,46.7%,30.4%,,19.9%,64.1%,53.8%,
O=C(Nc1ccc(N=Cc2c(O)[nH]c3ccccc23)cc1)Nc1ccc(S(=O)(=O)Nc2ncccn2)cc1,96.4%,102%,130%,101%,114%,112%,103%,106%,117%
CC(=O)OC[C@]12CC[C@@H](C(=O)/C=C/c3cccnc3)[C@@H]1[C@H]1CC[C@@H]3[C@@]4(C)CC[C@H](OC(C)=O)C(C)(C)[C@@H]4CC[C@@]3(C)[C@]1(C)CC2,6.42% (active),23.2%,15.1%,21.9%,,-12.9% (active),14.5%,-14.2% (active),8.9% (active)
O=c1oc2ccc(-c3ccc(F)cc3F)cc2c(=O)n1-c1ccc(Br)cc1F,85.1%,69.5%,108%,78.7%,63.9%,58.3%,47.2%,75.3%,
CC1=C(C)C(=O)C(Nc2ccc3c(c2)OCO3)=C(Br)C1=O,56.9%,98.3%,116%,60.3%,87.6%,,99.7%,97.4%,104%
Cn1ncc2c(C(=O)c3ccc(F)cc3)nc(C(C)(C)C)nc21,102%,105%,98.2%,107%,112%,,96.5%,107%,98.6%
CC(C)(C)Nc1nc2c(OCCc3ccccc3)cccn2c1-c1cccc(Oc2ccccc2)c1,3.9% (active),10.2%,17.7%,31.2%,-1.76% (active),34%,13.9%,7.94% (active),24%
Brc1ccc2[nH]cc(-c3nn4cc(-c5nccs5)nc4s3)c2c1,45.2%,10.5%,67.5%,-4% (active),61.5%,32%,-0.729% (active),15.8%,
CC(=O)C1=C(C)NC(NNc2ccccc2)=NC1c1ccc([N+](=O)[O-])cc1 (stereo not given),62.4%,91.1%,95.9%,84.3%,106%,82.6%,99.6%,91.4%,99.7%
NS(=O)(=O)c1ccc(Nc2nc(N/N=C/C=C/c3ccccc3)nc(Nc3ccccc3)n2)cc1,14.9%,50%,99.2%,49.6%,78.3%,36.8%,39.7%,91.1%,
CCN(CC)c1ccc(/C=N/NC(=O)c2ccc(NS(C)(=O)=O)cc2)cc1,13.5%,9.7% (active),,35.6%,35.4%,21.2%,65.6%,58.3%,
CN1CC[C@@H]2[C@@]3(C)CC[C@H](O)C(C)(C)[C@@H]3CC[C@@]2(C)[C@]2(C)CC[C@@]3(CO)CCC(C)(C)C[C@@H]3C12 (stereo not given in full),30.2%,97.2%,91.7%,96.7%,108%,94.8%,79.2%,96.8%,
N#Cc1c(-c2ccc(F)cc2)cc(-c2c[nH]c3ccccc23)nc1-c1c[nH]c2ccccc12,89.1%,100%,109%,101%,96.9%,,95.2%,103%,
COC(=O)c1ccc(NC2=C(Cl)C(=O)c3nc(C)ccc3C2=O)cc1,22.3%,70.1%,105%,58.5%,,41.4%,71.5%,19.7%,63.6%
O=c1c2ccccc2cc2n1CCN=C2c1ccccc1,93.6%,101%,108%,97.7%,,116%,92.6%,99.7%,

SMILES,growth (SR leukemia),growth (OVCAR-8 ovarian),growth (OVCAR-5 ovarian),growth (OVCAR-4 ovarian),growth (SK-OV-3 ovarian),growth (IGROV1 ovarian),growth (HS 578T breast),growth (NCI/ADR-RES ovarian),growth (OVCAR-3 ovarian)
Cc1ccccc1NC(=O)Nc1nc2ccc([N+](=O)[O-])cc2s1,6.41% (active),9.56% (active),16.9%,3.62% (active),-19.4% (active),22.6%,24.1%,6.24% (active),10.1%
C#CCOc1cccc(-c2nc(N)nc(Nc3ccccc3SSc3ccccc3Nc3nc(N)nc(-c4cccc(OCC#C)c4)n3)n2)c1,-16.2% (active),16.7%,45%,80.9%,91.5%,-5.3% (active),51.9%,5.66% (active),79.7%
COc1ccc(/C=N/N=C(/c2ccccc2)c2ccc3nc(-c4ccc(Cl)cc4)[nH]c3c2)cc1,71.2%,80.4%,81.5%,75%,93.2%,97.5%,97.4%,85%,
CSc1ccc(C(=NNS(=O)(=O)c2ccc(C)cc2)c2ccc(Cl)cc2)cc1,114%,99.5%,94.3%,102%,,96.8%,101%,98.2%,
CC(C)Sc1nc(-c2ccccc2)c(C#N)c(N2CCOCC2)n1,78.9%,69.3%,59.8%,2.36% (active),86.8%,5.14% (active),50%,71.1%,
Cc1ccc(NC(=O)Nc2nc3ccc([N+](=O)[O-])cc3s2)cc1,20.3%,12.8%,10.3%,-6.09% (active),-12.4% (active),16.8%,15.2%,2.65% (active),-0.465% (active)
O=C(CN1CCN(c2cc(=O)[nH]c3ccc(F)cc23)CC1)N(c1ccccc1)c1ccccc1,90.8%,108%,102%,101%,109%,99.8%,101%,102%,109%
O=c1[nH][nH]c(-c2ccc(F)cc2)c1-c1nc2ccccc2s1,103%,100%,95.9%,106%,88.6%,86.8%,96.9%,86.8%,108%
CCCCCCNC(=O)Oc1ccc(/C(=C(/C)c2ccc(OC)cc2)c2ccc(OCCN3CCCCCC3)cc2)cc1,-6.81% (active),41.8%,,47.1%,66.1%,47%,9.93% (active),48.2%,
O=C(CSc1cc[n+](CCCCO)c2ccccc12)n1ccc2ccccc21,90.3%,95.5%,102%,105%,91%,20.2%,106%,105%,104%
COc1cc(-c2nc(-c3ccccc3)[nH]c2-c2ccnc(NCCCNS(=O)(=O)c3ccc(C)cc3)n2)ccc1F,89.4%,83.8%,119%,108%,148%,95.2%,107%,89.8%,119%
CCCCCC[n+]1ccc(SCC(=O)n2ccc3ccccc32)c2ccccc21,56.6%,92.1%,98.4%,58.6%,89.9%,74.1%,97.6%,103%,84.7%
CNC(=O)c1cc(N2CCc3cc(NC(=O)Nc4ccc(N5CCN(C)CC5)c(C(F)(F)F)c4)ccc32)ccn1,-12.6% (active),95.9%,95.3%,83.4%,107%,96.2%,61.4%,,
CCNC(=O)Oc1ccc(/C(=C(/C)c2ccc(Cl)cc2)c2ccc(OCCN3CCCCCC3)cc2)cc1,-5.81% (active),51.5%,53.5%,43.4%,63.2%,49.5%,-3.08% (active),38.1%,
CCC(=C(c1ccc(OCCN(C)C)cc1)c1ccc(OCCN(C)C)cc1)c1ccc(Cl)cc1,-43% (active),-21.5% (active),-48.7% (active),-20.1% (active),95.5%,-76.8% (active),-36.1% (active),-25.7% (active),-34.8% (active)
C/C(=N\NC(=O)Nc1ccccc1)c1nnn(-c2ccc([N+](=O)[O-])cc2)c1C,100%,102%,112%,105%,109%,112%,116%,102%,
O=C1[C@H]2Cc3c([nH]c4ccccc34)[C@H](c3ccc(Br)cc3)N2C(=O)CN1C1CCN(CC2CCCCC2)CC1,-12.7% (active),85.4%,106%,82.7%,87.9%,82.2%,78%,75.2%,
CNC(=O)Nc1ccc(Nc2cc(-c3ccc(-n4cccn4)cc3)[nH]n2)c(C)c1,89%,102%,111%,102%,107%,108%,116%,99.8%,
Cc1ccc2c(n1)C(=O)C(Cl)=C(Nc1cc(C(F)(F)F)cc(C(F)(F)F)c1)C2=O,7.46% (active),87.8%,109%,-84.8% (active),110%,27.8%,92.8%,99.7%,37.3%
